High-throughput results from PubChem.
Rows were chosen to be rich in hits. Some 2.2% of all compounds tested hit in one or more screens of this group.
Efflux pump mplx: inhibitors of Candida antifungal efflux pumps expressed in yeast; S. cerevisiae Candida pump triplex, Nile Red efflux; inhibition, % at 10 µM; 0.44% of 330,000 active; AID 485275;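 active = plate passing quality check with inhibition over a set limit, or well fluorescence over plate mean plus 4 SD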;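 note: Nile Red retained in pooled yeast measured as flow cytometry median fluorescence; higher means more Nile Red kept so more efflux inhibition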
SKN-1 inh: C. elegans SKN-1 inhibition; C. elegans VP596 Pgst-4::GFP/RFP ratio, acrylamide-induced, 24 h; inhibition, % at 21.8 µM; 0.49% of 360,000 active;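 active = interference check ratio from 0.5 to 1.5 plus GFP to RFP signal ratio inhibition reaching or exceeding a fixed threshold, cut at about 30% in these data, passing the limit was not always enough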
SUMO Mot1 rescue: blocks SUMOylation pathway, rescuing yeast Mot1-301 growth. 1% of 320,000 active. S. cerevisiae Mot1-301 growth rescue, ATP luminescence, 38.5C; percent above DMSO median, 100 means doubled. growth rescue, % at 18.8 µM;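 active = every valid replicate shows activation above 250% relative to neutral control wells; inactive = the rest, any valid replicate at or below 250%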
HGIII-sPLA2 inh: Blocks human group III sPLA2 activity. Q9NZ20. QFRET BODIPY PC-A2 liposome hydrolysis, fluorescence. inhibition, % at 12.2 µM. 0.56% of 370,000 active. AID 743126;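 active = inhibition above mean plus 3 SD of compounds lying within the high and low control bounds, cut at about 19% in these data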
Target sequence (Q9NZ20 whole entry, looked up): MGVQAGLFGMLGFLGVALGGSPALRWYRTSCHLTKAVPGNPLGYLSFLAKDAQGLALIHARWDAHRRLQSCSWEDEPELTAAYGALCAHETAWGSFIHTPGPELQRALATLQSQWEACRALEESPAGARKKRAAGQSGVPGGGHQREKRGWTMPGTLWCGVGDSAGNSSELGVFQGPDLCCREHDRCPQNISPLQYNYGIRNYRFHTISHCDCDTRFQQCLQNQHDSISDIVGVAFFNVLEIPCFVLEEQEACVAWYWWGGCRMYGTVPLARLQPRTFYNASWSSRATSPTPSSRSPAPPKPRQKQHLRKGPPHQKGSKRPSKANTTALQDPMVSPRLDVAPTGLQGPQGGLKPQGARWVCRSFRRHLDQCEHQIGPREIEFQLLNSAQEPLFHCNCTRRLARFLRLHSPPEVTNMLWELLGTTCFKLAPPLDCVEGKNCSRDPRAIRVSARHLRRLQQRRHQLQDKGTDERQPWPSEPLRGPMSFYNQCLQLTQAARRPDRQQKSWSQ
Cmpd fluor yeast: compound fluorescence in yeast efflux pump counter-screen; shares compounds with Efflux pump mplx; S. cerevisiae AD/pABC3, flow cytometry; fluorescence ratio to DMSO, % at 10 µM; 4% of 1,700 active; AID 588517;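 active = fluorescence ratio to DMSO above its plate's cutoff, the plate mean ratio plus 5 SD, cut at about 210% in these data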;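 note: unstained yeast with no Nile Red so the signal is compound autofluorescence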
Mdr1 pump inh: inhibitors of Candida albicans Mdr1 efflux pump; shares compounds with Efflux pump mplx; S. cerevisiae AD/CaMDR1, Nile Red efflux, flow cytometry; inhibition, % at 10 µM; 1% of 1,700 active; in the data active = inhibition above about 26%;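 note: higher means more Nile Red retained so more efflux inhibition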
CaCdr2 efflux inh: inhibitors of Candida albicans Cdr2 efflux pump. shares compounds with Efflux pump mplx. S. cerevisiae AD/CaCDR2, Nile Red retention, flow cytometry. Nile Red retention ratio vs DMSO, % at 10 µM. 4% of 1,700 active; in the data active = Nile Red retention ratio vs DMSO above about 190%;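 note: higher ratio means more blocking of Cdr2 efflux of the dye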
Cdr1 pump inh: inhibitors of Candida albicans Cdr1 efflux pump; shares compounds with Efflux pump mplx; S. cerevisiae AD/CaCDR1, Nile Red efflux, flow cytometry; inhibition, % at 10 µM; 1% of 1,700 active; AID 588522;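 active = inhibition above the screen-wide mean plus twice its standard deviation, cut at about 32% in these data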
Of the large screens only hits and unclear results are named; the others gave an inactive call (follow-up assays come after a bar, where shown).

O=C(Nc1cc(F)cc(F)c1)c1ccc(NCCc2ccccc2)c([N+](=O)[O-])c1	Efflux pump mplx 13 | Cmpd fluor yeast inactive | Mdr1 pump inh inactive | CaCdr2 efflux inh inactive | Cdr1 pump inh inactive
COc1cc(S(=O)(=O)Nc2ccccn2)ccc1F	Efflux pump mplx 0.7 | Cmpd fluor yeast inactive | Mdr1 pump inh inactive | CaCdr2 efflux inh inactive | Cdr1 pump inh inactive
CCc1cc2c(=O)[nH]c(Cc3ccc(OC)cc3)nc2s1	none (no result: SUMO Mot1 rescue)
CCOC(=O)/C=C(\C)N1N=C(c2ccccc2)CC1c1ccccc1 (configuration not stated)	none (no result: SUMO Mot1 rescue)
O=C(N/N=C/C1=C(N2CCOCC2)C(=C\c2ccccc2)/CC1)Nc1ccccc1	none
CCOC(=O)c1cccc(NC(=O)COc2ccc([N+](=O)[O-])cc2)c1	none
O=C(c1ccc(F)c(S(=O)(=O)N2CCOCC2)c1)N1CCN(c2ccc(F)cc2)CC1	none
COc1ccc(/C(O)=C2\C(=O)C(=O)N(CCN(C)C)C2c2cccc(OC)c2OC)cc1 (configuration not stated)	Efflux pump mplx 6.5 | Cmpd fluor yeast inactive | Mdr1 pump inh inactive | CaCdr2 efflux inh inactive | Cdr1 pump inh inactive
COc1ccc(C(C)=O)cc1CSc1nc2cc(C(=O)O)ccc2c(=O)n1Cc1ccccc1	Efflux pump mplx 5.8 | Cmpd fluor yeast inactive | Mdr1 pump inh inactive | CaCdr2 efflux inh inactive | Cdr1 pump inh inactive
Fc1cccc(Cc2c(-c3ccccc3)nc3c(Cl)cc(C(F)(F)F)cn23)c1	none (no result: Efflux pump mplx, SUMO Mot1 rescue)
OC(c1ccccc1)(c1nc(-c2ccc(F)c(Cl)c2)cs1)C(F)(F)F (configuration not stated)	none (no result: Efflux pump mplx, SUMO Mot1 rescue)
CC1Cc2cc(S(=O)(=O)N3CCCCC3)ccc2N1C(=O)C1CCC1 (configuration not stated)	none | Cmpd fluor yeast inactive | Mdr1 pump inh inactive | CaCdr2 efflux inh inactive | Cdr1 pump inh inactive
Cc1ccc(NC2c3ncccc3C(=O)N2C2CCCCC2)cc1 (configuration not stated)	none
O=C(CCNC(=O)C1CCN(S(=O)(=O)c2ccccc2)CC1)NCc1ccccc1Cl	none
O=C(NC1CCCc2c1cnn2-c1ccc(F)cc1F)c1cccs1 (configuration not stated)	none (no result: Efflux pump mplx, SKN-1 inh, SUMO Mot1 rescue)
Cc1cc(C)nc(SCc2nnc(SCC(=O)Nc3ccc(C)c(C)c3)n2Cc2ccco2)n1	Efflux pump mplx 1.0 | Cmpd fluor yeast inactive | Mdr1 pump inh inactive | CaCdr2 efflux inh inactive | Cdr1 pump inh inactive
O=C(O)C1(Nc2ccc(Cl)cc2)CCCC1	none (no result: Efflux pump mplx, SUMO Mot1 rescue)
N=C(N)SCC1=CCS(=O)(=O)C1	Efflux pump mplx 0.8 | Cmpd fluor yeast inactive | Mdr1 pump inh inactive | CaCdr2 efflux inh inactive | Cdr1 pump inh inactive
CC(=O)N1C[C@@H](CO)[C@@H](N(C)C(=O)C2CCCCC2)C[C@H]1c1ccccc1	none (no result: Efflux pump mplx, SUMO Mot1 rescue)
O=C(c1ccccc1)N1CCN(c2ccccc2)CC1	none (no result: Efflux pump mplx, SUMO Mot1 rescue)
CSCCC(c1nc2ccccc2[nH]1)n1c(-c2cc(C(F)(F)F)cc(C(F)(F)F)c2)nc2ccccc21 (configuration not stated)	none (no result: Efflux pump mplx, SUMO Mot1 rescue)
CC(C)CNC(=O)c1cccc2c1-c1ccccc1C2=O	none
C[C@H](O)[C@@H]1C(=O)N2CCc3c([nH]c4c(-c5ccccc5)cccc34)[C@@H]2C[C@@H]1N(C)C(=O)OCc1ccccc1	none (no result: Efflux pump mplx, SKN-1 inh, SUMO Mot1 rescue)
CCCOC(=O)c1cccc(NC(=O)COc2ccc([N+](=O)[O-])cc2)c1	Efflux pump mplx 2.1 | Cmpd fluor yeast inactive | Mdr1 pump inh inactive | CaCdr2 efflux inh inactive | Cdr1 pump inh inactive
COc1ccc(NC(=O)COc2nsnc2N2CCCCC2)cc1	Efflux pump mplx 9.0 | Cmpd fluor yeast inactive | Mdr1 pump inh inactive | CaCdr2 efflux inh inactive | Cdr1 pump inh inactive
O=[N+]([O-])c1ccc(-c2csc3[n+]2CCS3)cc1	none
Cc1nn(CCC(=O)NCc2ccc(OC(C)C)cc2)c(=O)c2nn(-c3ccccc3)c(C)c12	none | Cmpd fluor yeast inactive | Mdr1 pump inh inactive | CaCdr2 efflux inh inactive | Cdr1 pump inh inactive
CC(C)N(C)C1=CC(=O)C(N(C)C(C)C)=CC1=O	none (no result: Efflux pump mplx, SUMO Mot1 rescue)
O=C(CCc1ccccc1)N[C@H]1C(=O)CCC[C@]12C(=O)N(Cc1ccccc1)c1ccccc12	none (no result: Efflux pump mplx, SKN-1 inh, SUMO Mot1 rescue)
CN1CCC(NC(=O)NC2CCCCC2)CC1	none
BrC(=C\c1ccccc1)/C=N/Nc1nc2ccccc2[nH]1	Efflux pump mplx 2.5 | Cmpd fluor yeast inactive | Mdr1 pump inh inactive | CaCdr2 efflux inh inactive | Cdr1 pump inh inactive
O=c1c2c3nc4ccccc4nc3n(CC3CCCO3)c2ncn1CCc1ccccc1 (configuration not stated)	none
O=C(NCc1ccccc1Br)C1CCCO1 (configuration not stated)	none
CCOc1ccccc1-c1nc(C(N)=O)c2[nH]c(=O)n(-c3ccc(F)cc3)c2n1	none | Cmpd fluor yeast inactive | Mdr1 pump inh inactive | CaCdr2 efflux inh inactive | Cdr1 pump inh inactive
Cn1cccc1Cc1nnc(SCC(=O)Nc2ccccc2)n1-c1ccc(F)cc1	none | Cmpd fluor yeast inactive | Mdr1 pump inh inactive | CaCdr2 efflux inh inactive | Cdr1 pump inh inactive
O=C(NC(=Nc1nc2ccccc2o1)NC(=O)c1ccccc1)c1ccccc1	Efflux pump mplx 1.2 | Cmpd fluor yeast inactive | Mdr1 pump inh inactive | CaCdr2 efflux inh inactive | Cdr1 pump inh inactive
S=C(NCCc1c[nH]c2ccccc12)NC1CCCC1	none
CCN(CC)S(=O)(=O)c1ccc(C(=O)NCc2ccc3c(c2)cc(C)n3C)cc1	none
Cc1ccc(CCNC(=O)c2nn(C)c3c2CS(=O)(=O)c2ccccc2-3)cc1	none
O=C(CSc1ccccc1C(=O)O)NC12CC3CC(CC(C3)C1)C2	none
F[B-](F)(F)COCc1ccccc1C#Cc1ccccc1	none (no result: Efflux pump mplx, SKN-1 inh, SUMO Mot1 rescue)
O=C(CCN1C(=O)c2ccccc2S1(=O)=O)Nc1ccc(F)c(F)c1F	none
O=C(CC1c2cc(F)ccc2C=C(c2ccsc2)N1c1ccc(C#CCCO)cc1)c1ccco1 (configuration not stated)	none (no result: Efflux pump mplx, SUMO Mot1 rescue)
COc1ccc(/C=C(\C#N)C(=O)Nc2cc(S(=O)(=O)N3CCCCC3)ccc2N2CCCCC2)cc1	Efflux pump mplx 0.5 | Cmpd fluor yeast inactive | Mdr1 pump inh inactive | CaCdr2 efflux inh inactive | Cdr1 pump inh inactive
CCCNC(=O)c1ccc(N2CC3CC(C2)c2cccc(=O)n2C3)c(NC(=O)Nc2ccc(CC)cc2)c1 (configuration not stated)	none
